Among the data in PubChem BioAssay (Tox21) are Potency values, retold here.

The structures appear in SMILES notation. Records with an inconclusive call do not appear. Where a call stands in place of a potency, no number is given. Active and inactive are the calls of the source. Calls come from the whole dose curve; as a rule, active = well fitted cell-killing curve with a large enough effect in the repeat runs; inconclusive = weak or mixed curves; inactive = flat fitted curve, though single readings scatter.
Potency is the fitted concentration of half-maximal effect.

The nature of this experiment: qHTS assay to identify small molecule antagonists of the estrogen related receptor (ERR) signaling pathway from Tox21 library - cell viability counter screen (AID 1224834). Note: nearly all actives have a fitted effect of over 30% in size. The note with it: ERR reporter cells viability, CellTiter-Fluor, 17.5 h; series mostly up to 92.4 µM. The source says:
National Center for Advancing Translational Sciences [NCATS]
NIH Chemical Genomics Center [NCGC]
U.S. Environmental Protection Agency [EPA]
National Institutes of Environmental Health Sciences [NIEHS]
National Toxicology Program [NTP]
U.S. Food and Drug Administration [FDA]
Estrogen related receptors (ERRs), the first orphan nuclear receptors discovered, play an important role in the control of cellular energy metabolism. ERRs are required for high-energy production in response to the environmental challenges. ERR-alpha was also identified as an adverse marker for breast cancer progression; ERR-alpha-positive tumors have a poor prognosis. To screen and to identify environmental compounds that perturb the ERR signaling pathways could provide valuable information for potential therapeutic or preventive measures in the treatment of metabolic disease. To differentiate true ERR antagonists or agonist from cytotoxic substances, the assay is multiplexed with cell viability assay.
Tox21 Assay Protocol Summary:
The ERR cells were dispensed at 2,000 cells/5 ul/well in 1536-well white plates using a Multidrop dispenser. After the assay plates were incubated at a 37 C/5% CO2 incubator for 6 hours, 23 nL of compounds dissolved in DMSO, positive and negative controls or DMSO only was transferred to the assay plate by a pin tool. The plates were incubated at 37 C for 17.5 hours. 1 ul/well of CellTiter-Fluor reagent was added into the assay plates using a Flying Reagent Dispenser. After 30-minute incubation at 37 C/5% CO2, the fluorescence intensity in the plates was measured using a ViewLux plate reader.
For the compound `Clc1cccc(SC2CCNCC2)n1`, the Potency result was “inactive”.
Then `O=C(Nc1ccccc1)Nc1ccnc(Cl)c1`, with 43.3 µM (active); and `O=C(CBr)OCc1ccccc1`, with “inactive”.
Turning to `O=S(=O)(O)C(F)(F)C(F)(F)C(F)(F)C(F)(F)F`, the Potency result was “inactive”.
Take `C#CCOC(C(=O)OCCN(C)C)(c1ccccc1)c1ccccc1`: the Potency result is “inactive”.
Take `CC(C)O.CC(C)O.OCCN(CCO)CCO.OCCN(CCO)CCO.[Ti]`: the Potency result was “inactive”.
Take `CC1C(=O)C[C@]2(C(C)C)C[C@H]12` (stereo not given in full): the Potency entry is “inactive”.
As for `CCOP(=O)(OCC)SCCSCC`, the Potency entry was “inactive”.
Then `CCCCN(N=O)C(=N)N[N+](=O)[O-]`, with “inactive”; and `CCCCCC[N+](=O)[O-]`, with “inactive”.
Turning to `CCCCCCCCCC(=O)O[C@H]1CC[C@H]2[C@@H]3CCC4=CC(=O)CC[C@@H]4[C@H]3CC[C@]12C`, the Potency entry is “inactive”.
With `CN1[C@@H]2CC[C@H]1CC(OC(=O)c1cc(Cl)cc(Cl)c1)C2` (stereo not given in full), the Potency entry was “inactive”.
The entry for `ClCc1ccccc1` is “inactive”; for `C/C=C/C=O` it is “inactive”.
Regarding `COc1cc(Cl)c(OC)cc1Cl`, the Potency entry was “inactive”.
The figure for `CCCC(Cn1cncn1)c1ccc(Cl)cc1Cl` (stereo not given) is 54.5 µM (active).
The figure for `CCC(C)(NC(=O)c1cc(Cl)c(C)c(Cl)c1)C(=O)CCl` (stereo not given) is 24.5 µM (active); for `C=C(C#N)CCC#N` it is “inactive”.
As for `ClCc1cccc(Cl)c1`, the Potency result was “inactive”.
Take `O=S(=O)(Cl)c1ccccc1`: the Potency result was “inactive”.
Then `ClCC(Br)CBr` (stereo not given), with “inactive”; and `CCCN(CC1CC1)c1c([N+](=O)[O-])cc(C(F)(F)F)cc1[N+](=O)[O-]`, with “inactive”.
The entry for `C=CCC1([C@H](C)CCC)C(=O)NC(=O)NC1=O` is “inactive”; for `O=NN1CCCCCC1` it is “inactive”.
As to `CCCCCCCCCCOC(=O)c1ccccc1C(=O)OCCCCCCCCCC`, the Potency entry was “inactive”.
The entry for `O=Cc1ccc2c(c1)OCO2` is “inactive”.
Then `Cc1c(F)c(F)c(COC(=O)C2C(/C=C(\Cl)C(F)(F)F)C2(C)C)c(F)c1F` (stereo not given), with “inactive”.
Then `O=C1c2ccccc2C(=O)C1C(=O)C(c1ccccc1)c1ccccc1`, with “inactive”.
Turning to `CCOP(=S)(Oc1ccc([N+](=O)[O-])cc1)c1ccccc1` (stereo not given), the Potency result was “inactive”.
Then `CC(C)(CCl)C(=O)Cl`, with “inactive”.
The figure for `CC(C)(C)c1cc([N+](=O)[O-])cc([N+](=O)[O-])c1O` is 15.3 µM (active).
The entry for `C=CCN1CC[C@]23c4c5ccc(O)c4O[C@H]2C(=O)CC[C@@]3(O)[C@H]1C5` is “inactive”; for `COC(=O)c1cncn1C(C)c1ccccc1` (stereo not given) it is “inactive”.
On to `COP(=S)(Oc1cc(Cl)c(Br)cc1Cl)c1ccccc1` (stereo not given), for which the Potency result is “inactive”.
On to `Cn1sc(Cl)cc1=O`, for which the Potency result is “inactive”.
Regarding `C=CCCl`, the Potency entry was “inactive”.
Then `CCOC(=O)C(Cl)C(C)=O` (stereo not given), with “inactive”; and `CCOS(C)(=O)=O`, with “inactive”; and `Cc1ccccc1C(=O)Nc1cccc(OC(C)C)c1`, with “inactive”.
The entry for `C=CC(=O)OCCCCO` is “inactive”.
